A selection: hits, their analogues and other compounds. The true share with any hit is near 21%.
HCV inh: qHTS Assay for Inhibitors of Hepatitis C Virus (HCV). Huh7.5.1 HCVcc-Cre infection, luciferase reporter, 44 h. Potency, µM (series often up to 41.8 µM), for the others: top-dose activity change, negative = inhibition, usual class: inhibitors. actives 3.4% (n = 340,000); note: potency is the fitted concentration of half-maximal effect; % is set by controls: 0 for no effect and ±100 for the full control effect
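Infectious HCV cell culture screen: compound-treated cells (1,000/well, pre-plated 4 h) are infected with HCVcc-Cre at roughly 0.5 moi and grown 44 h. Infection is quantified by luciferase signal after 15 min substrate incubation at room temperature.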
Cycloheximide cs: Cycloheximide Counterscreen for Small Molecule Inhibitors of Shiga Toxin | cell reporter, cycloheximide protein synthesis inhibition counterscreen | actives 12% (n = 300,000) | AID 2314, 2010 | max response, %; in the data active = max response mostly above about 13%, no sharp cut-off; inactive = mostly below about 14%; note: read at 38.3 µM for the half of the compounds with a filed dose; 0% is about no effect
Pf growth 96h: Primary qHTS for delayed death inhibitors of the malarial parasite plastid, 96 hour incubation; actives 6.9% (n = 320,000); AID 504834, 2011; Potency, µM (series often up to 28.7 µM), inactives show top-dose activity change, negative = inhibition, actives largely listed as inhibitors; P. falciparum luciferase reporter growth, 96 h; note: potency is the fitted concentration of half-maximal effect; % is set by controls: 0 for no effect and ±100 for the full control effect
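Plates of compound plus infected erythrocytes (2% hematocrit, 0.05% parasitemia final) incubate 96 hours, 37 C, 5% CO2. Detection reagent added; reduced luminescence from the parasites' luciferase reporter flags inhibition.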
AMA1 RON2 block: qHTS for Inhibitors of AMA1-RON; Towards Development of Antimalarial Drug Lead: Primary Screen. actives 0.2% (n = 360,000). AlphaScreen AMA1-biotinylated RON2 peptide binding. Plasmodium falciparum AMA1 (3D7) - RON2 peptide interaction. Potency, µM (series often up to 58.2 µM), inactives show at the top dose activity change, negative = inhibition, usual class: inhibitors;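 note: potency is the fitted concentration of half-maximal effect; 0% = vehicle wells and -100% = peptide control; nearly all actives have a fitted effect of over 45% in size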
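AMA1 (3D7) with his tag at 25 nM final met compounds first, then biotinylated RON2 peptide at 25 nM; detection used donor plus acceptor beads, 10 µg/mL apiece, read by AlphaScreen after 30 min at room temperature.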
Shiga toxin inh: A qHTS for Small Molecule Inhibitors of Shiga Toxin. Vero cells, Shiga toxin protein synthesis inhibition reporter. inhibition, % at 38.7 µM. actives 9.2% (n = 290,000). AID 2315, 2010; in the data active = inhibition mostly above about 28%, no sharp cut-off; inactive = mostly below about 43%; note: 0% is about no effect
Pf growth 48h: Primary qHTS for delayed death inhibitors of the malarial parasite plastid, 48 hour incubation; P. falciparum luciferase growth in erythrocytes, 48 h; Potency, µM (highest dose often 28.7 µM), for inactives: top-dose activity change, negative = inhibition, hits mostly inhibitors; actives 5.9% (n = 310,000); AID 504832, 2011; note: potency is the fitted concentration of half-maximal effect; % is set by controls: 0 for no effect and ±100 for the full control effect
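A one-generation exposure of luciferase-tagged malaria parasites in RPMI 1640/Albumax erythrocyte culture, 37 C and 5% CO2. Inhibition is inferred from decreased luminescence after adding detection reagent.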
Numbers without * were called inactive; i = inactive; ? = inconclusive; nt = not tested or not shown; [ ] = dose if it differs, or a comment. Unless noted, calls come from the whole dose curve; as a rule, active = well fitted curve in the direction sought with a large enough effect; inconclusive = small, poorly fitted or top-dose-only effect, or another doubt; inactive = no such curve, though single readings can be large; an effect the other way counts as inactive or inconclusive.

SMILES	HCV inh	Cycloheximide cs	Pf growth 96h	AMA1 RON2 block	Shiga toxin inh	Pf growth 48h
COc1cc(/C=N/NC(=Nc2ccc(C)cc2)c2nc3ccccc3s2)ccc1O	?	42*	nt	-14%	100*	-41%
COC(=O)[C@]12CCCCC=C1N(Cc1ccccc1)C(=O)[C@H](CC(=O)N1CCC(c3ccccc3)CC1)C2	nt	nt	nt	-10%	nt	nt
CCCC(=O)N1N=C(c2ccccc2)CC1c1cn(C)c2ccccc12 (configuration not stated)	-12%	27*	?	-30%	42	?
COCc1cc(=O)[nH]c(N2CCN(c3ccccc3OC)CC2)n1	12%	-3	8.3µM*	-5%	-9	0%
Cc1cc(C)c(-n2c(SCc3nc4ccccc4s3)n[nH]c2=O)c(C)c1	-10%	4	1%	-14%	6	?
CC(C)(C)c1ccc(C(=O)NCCC(=O)N2CCCC2)cc1	-17%	40*	150%	0%	96*	143%
Cc1ccc(NC(=O)CC2NCCNC2=O)cc1 (configuration not stated)	11%	11*	27%	36%	17	23%
Cc1cc(C)nc(NC(=O)c2ccc3c(c2)OCO3)c1	nt	46*	?	nt	85*	200%
CC(=O)N(CC(O)CN(C(C)=O)c1c(I)c(C(=O)NC[C@@H](O)CO)c(I)c(C(=O)NC[C@@H](O)CO)c1I)c1c(I)c(C(=O)NC[C@@H](O)CO)c(I)c(C(=O)NC[C@@H](O)CO)c1I	nt	nt	7%[12.8 µM]	nt	nt	5%[12.8 µM]
O=C(NCc1ccccc1)C(C1CC1)n1c(CSCCOc2ccccc2)nc2ccccc21 (configuration not stated)	nt	nt	nt	-15%	nt	nt
c1ccc2c(-c3nc(C4CCCCC4)no3)cc(-c3ccncc3)nc2c1	8.9µM*	-1	?	1%	12	2.6µM*
CCOc1ccc(C(=O)/C=C/c2ccc(OC)c(OC)c2)cc1	?	1	?	-27%	26	?
Cc1cc(C)c(OCC(=O)NCC2CCCO2)c(C)c1 (configuration not stated)	16%	9	?	12%	2	-20%
O=C(C[C@@H]1C=C[C@H](NS(=O)(=O)c2ccccc2F)[C@@H](CO)O1)NCCCN1CCOCC1	nt	nt	nt	6%	nt	nt
Cn1c(NCc2ccco2)nc2c1c(=O)n(Cc1ccc(Br)cc1)c(=O)n2C	?	-1	nt	-1%	-9	9.3µM*
COc1cc2c3nnc(-c4ccc(F)cc4)c-3cn(Cc3ccc(F)cc3)c2cc1OC	-20%	11	?	-29%	22	nt
O=C1Nc2ccccc2S/C1=C\C(=O)N1CCCC1	nt	27*	3%	nt	72*	373%
Cc1cc(=O)oc(C)c1C(=O)N1CCc2c([nH]c3ccccc23)C1C(C)C (configuration not stated)	9%	-4	12µM*	-2%	-9	nt
Cc1ccc(S(=O)(=O)N2CCN(C(=O)CN3C(=O)NC4(CCCC4)C3=O)CC2)c(C)c1	21%	nt	-4%	12%	nt	?
Cc1cc(/C=c2/sc3nc4ccccc4n3c2=O)c(C)n1-c1ccccn1	?	67*	-9%	-2%	27	59%
COC(=O)c1ccccc1NC(=O)C1=CC(c2cccs2)=NS(=O)(=O)N1C	0%	2	38%	-21%	-1	16%
CCOC(=O)/C(=C(/C)N)C1CC(=O)NC1=O (configuration not stated)	nt	nt	nt	15%	nt	nt
CSc1ccc(/C=N/NC(=O)c2sccc2C)cc1	-2%	46*	468%	34%	64*	325%
CC(C)[C@@H]1O[C@H](CCc2ccccc2)CC2=C1C(=O)OC(C)(C)O2	nt	nt	nt	7%	nt	nt
CC(C)(C)c1ccc(C(=O)NCC(=O)N/N=C/c2ccccc2OCC(=O)O)cc1	?	-5	13%	10%	23	-41%[1.15 µM]

High-throughput results deposited in PubChem by National Center for Advancing Translational Sciences (NCATS).
